The full data set covers some 7,900 targets. This sample favours those with a hit. About 0.6% of all pairs of compound and target were hits.
Compound: Cn1cc(-c2ccc3nnc(C(F)(F)c4ccc5ncccc5c4)n3n2)cn1
Assay: log2 fold change, soluble protein after heating vs DMSO (PISA); higher = thermal stabilisation; K562 cells, 10 uM, 30 min; active = over 0.2 and 3.5 SD of the protein, either way, in both replicates (recomputed)
In short: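 Soluble protein was defined as the supernatant after 21,000xg for 90 min. It came from K562 cells at 2×10^6 cells/mL given 10 μM compound for 30 min, heated in aliquots for 3 min across 48°C-58°C, pooled, and extracted in PBS with 0.5% NP-40 at 4°C, and was quantified by TMTpro 16plex LC-MS/MS with equalised channel sums. Thermal stability against control samples, from duplicates, is reported as log2 fold change.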

Sequence of UniProt Q6P1L5 (Q6P1L5 whole entry, looked up): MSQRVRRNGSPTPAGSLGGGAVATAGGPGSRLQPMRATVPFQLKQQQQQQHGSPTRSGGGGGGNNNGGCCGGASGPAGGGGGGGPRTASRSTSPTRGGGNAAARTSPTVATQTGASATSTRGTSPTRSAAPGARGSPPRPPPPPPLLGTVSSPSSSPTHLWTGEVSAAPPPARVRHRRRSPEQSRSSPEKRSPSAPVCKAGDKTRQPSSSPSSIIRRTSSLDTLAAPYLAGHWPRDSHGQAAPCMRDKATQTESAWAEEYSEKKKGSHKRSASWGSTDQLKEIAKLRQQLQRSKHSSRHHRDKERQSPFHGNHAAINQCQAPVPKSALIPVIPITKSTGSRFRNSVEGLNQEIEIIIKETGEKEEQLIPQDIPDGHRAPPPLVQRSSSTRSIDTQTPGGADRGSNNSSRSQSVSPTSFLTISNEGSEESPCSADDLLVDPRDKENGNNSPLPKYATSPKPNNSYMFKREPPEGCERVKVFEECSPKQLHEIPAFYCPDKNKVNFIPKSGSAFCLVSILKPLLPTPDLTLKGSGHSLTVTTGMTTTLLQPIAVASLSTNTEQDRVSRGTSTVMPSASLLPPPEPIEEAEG
Sequence of UniProt P32519 (P32519 whole entry, looked up): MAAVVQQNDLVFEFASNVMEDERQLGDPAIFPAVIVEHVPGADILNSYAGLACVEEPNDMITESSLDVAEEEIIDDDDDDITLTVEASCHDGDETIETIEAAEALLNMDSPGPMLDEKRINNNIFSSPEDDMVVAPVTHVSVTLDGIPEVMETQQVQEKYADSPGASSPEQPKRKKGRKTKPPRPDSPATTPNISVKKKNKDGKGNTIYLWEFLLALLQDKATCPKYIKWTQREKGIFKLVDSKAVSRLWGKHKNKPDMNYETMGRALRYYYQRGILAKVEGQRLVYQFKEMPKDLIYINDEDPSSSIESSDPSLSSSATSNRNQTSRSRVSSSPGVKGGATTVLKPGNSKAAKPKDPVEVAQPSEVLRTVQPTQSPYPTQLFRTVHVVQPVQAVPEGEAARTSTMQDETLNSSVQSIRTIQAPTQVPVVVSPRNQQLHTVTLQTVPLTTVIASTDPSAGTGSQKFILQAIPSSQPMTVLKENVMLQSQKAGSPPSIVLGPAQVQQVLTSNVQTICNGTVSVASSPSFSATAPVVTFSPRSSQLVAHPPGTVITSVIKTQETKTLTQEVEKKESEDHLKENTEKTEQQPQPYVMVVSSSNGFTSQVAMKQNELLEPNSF
Sequence of UniProt P25774 (P25774 whole entry, looked up): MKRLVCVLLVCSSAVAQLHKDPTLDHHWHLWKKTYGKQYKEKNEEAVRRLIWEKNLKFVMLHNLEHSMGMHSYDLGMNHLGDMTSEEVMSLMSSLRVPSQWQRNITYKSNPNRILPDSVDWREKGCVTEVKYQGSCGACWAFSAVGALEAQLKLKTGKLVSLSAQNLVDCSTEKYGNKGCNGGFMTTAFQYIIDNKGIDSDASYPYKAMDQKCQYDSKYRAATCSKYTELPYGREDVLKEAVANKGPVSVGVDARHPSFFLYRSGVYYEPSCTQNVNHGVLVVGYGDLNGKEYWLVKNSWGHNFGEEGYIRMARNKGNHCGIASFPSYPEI
Sequence of UniProt Q92556 (Q92556 whole entry, looked up): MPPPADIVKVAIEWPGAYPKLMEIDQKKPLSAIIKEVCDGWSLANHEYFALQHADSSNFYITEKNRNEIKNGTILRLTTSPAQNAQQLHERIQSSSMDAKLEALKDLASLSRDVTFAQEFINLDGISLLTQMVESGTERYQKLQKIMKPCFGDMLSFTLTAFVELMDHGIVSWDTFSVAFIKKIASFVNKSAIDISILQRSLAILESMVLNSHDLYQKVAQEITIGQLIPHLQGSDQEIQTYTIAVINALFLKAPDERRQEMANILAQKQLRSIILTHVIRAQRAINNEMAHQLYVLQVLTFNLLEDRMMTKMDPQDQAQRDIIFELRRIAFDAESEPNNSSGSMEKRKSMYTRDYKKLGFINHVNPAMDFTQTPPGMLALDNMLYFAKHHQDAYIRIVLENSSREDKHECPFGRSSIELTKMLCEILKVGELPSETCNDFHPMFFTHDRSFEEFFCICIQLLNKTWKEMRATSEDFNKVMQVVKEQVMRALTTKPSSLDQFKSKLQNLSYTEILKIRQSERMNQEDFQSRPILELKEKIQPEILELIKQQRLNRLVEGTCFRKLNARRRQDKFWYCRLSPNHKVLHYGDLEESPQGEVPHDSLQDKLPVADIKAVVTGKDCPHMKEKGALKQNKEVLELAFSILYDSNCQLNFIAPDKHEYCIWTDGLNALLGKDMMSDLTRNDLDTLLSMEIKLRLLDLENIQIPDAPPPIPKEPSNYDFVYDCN
Sequence of UniProt P68104 (P68104 whole entry, looked up): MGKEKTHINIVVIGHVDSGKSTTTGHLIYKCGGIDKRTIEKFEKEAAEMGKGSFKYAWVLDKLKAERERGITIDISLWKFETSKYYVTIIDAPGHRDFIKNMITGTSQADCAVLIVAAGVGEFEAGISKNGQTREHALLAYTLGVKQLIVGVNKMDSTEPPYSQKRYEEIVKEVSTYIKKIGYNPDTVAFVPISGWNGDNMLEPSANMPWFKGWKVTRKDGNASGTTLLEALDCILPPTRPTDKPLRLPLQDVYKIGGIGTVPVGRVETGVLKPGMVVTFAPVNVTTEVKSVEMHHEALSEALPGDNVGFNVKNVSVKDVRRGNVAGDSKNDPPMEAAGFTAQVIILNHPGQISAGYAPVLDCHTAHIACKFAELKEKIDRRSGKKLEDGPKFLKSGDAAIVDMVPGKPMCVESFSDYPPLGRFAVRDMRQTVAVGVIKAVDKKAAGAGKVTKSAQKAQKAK
Sequence of UniProt O43432 (O43432 whole entry, looked up): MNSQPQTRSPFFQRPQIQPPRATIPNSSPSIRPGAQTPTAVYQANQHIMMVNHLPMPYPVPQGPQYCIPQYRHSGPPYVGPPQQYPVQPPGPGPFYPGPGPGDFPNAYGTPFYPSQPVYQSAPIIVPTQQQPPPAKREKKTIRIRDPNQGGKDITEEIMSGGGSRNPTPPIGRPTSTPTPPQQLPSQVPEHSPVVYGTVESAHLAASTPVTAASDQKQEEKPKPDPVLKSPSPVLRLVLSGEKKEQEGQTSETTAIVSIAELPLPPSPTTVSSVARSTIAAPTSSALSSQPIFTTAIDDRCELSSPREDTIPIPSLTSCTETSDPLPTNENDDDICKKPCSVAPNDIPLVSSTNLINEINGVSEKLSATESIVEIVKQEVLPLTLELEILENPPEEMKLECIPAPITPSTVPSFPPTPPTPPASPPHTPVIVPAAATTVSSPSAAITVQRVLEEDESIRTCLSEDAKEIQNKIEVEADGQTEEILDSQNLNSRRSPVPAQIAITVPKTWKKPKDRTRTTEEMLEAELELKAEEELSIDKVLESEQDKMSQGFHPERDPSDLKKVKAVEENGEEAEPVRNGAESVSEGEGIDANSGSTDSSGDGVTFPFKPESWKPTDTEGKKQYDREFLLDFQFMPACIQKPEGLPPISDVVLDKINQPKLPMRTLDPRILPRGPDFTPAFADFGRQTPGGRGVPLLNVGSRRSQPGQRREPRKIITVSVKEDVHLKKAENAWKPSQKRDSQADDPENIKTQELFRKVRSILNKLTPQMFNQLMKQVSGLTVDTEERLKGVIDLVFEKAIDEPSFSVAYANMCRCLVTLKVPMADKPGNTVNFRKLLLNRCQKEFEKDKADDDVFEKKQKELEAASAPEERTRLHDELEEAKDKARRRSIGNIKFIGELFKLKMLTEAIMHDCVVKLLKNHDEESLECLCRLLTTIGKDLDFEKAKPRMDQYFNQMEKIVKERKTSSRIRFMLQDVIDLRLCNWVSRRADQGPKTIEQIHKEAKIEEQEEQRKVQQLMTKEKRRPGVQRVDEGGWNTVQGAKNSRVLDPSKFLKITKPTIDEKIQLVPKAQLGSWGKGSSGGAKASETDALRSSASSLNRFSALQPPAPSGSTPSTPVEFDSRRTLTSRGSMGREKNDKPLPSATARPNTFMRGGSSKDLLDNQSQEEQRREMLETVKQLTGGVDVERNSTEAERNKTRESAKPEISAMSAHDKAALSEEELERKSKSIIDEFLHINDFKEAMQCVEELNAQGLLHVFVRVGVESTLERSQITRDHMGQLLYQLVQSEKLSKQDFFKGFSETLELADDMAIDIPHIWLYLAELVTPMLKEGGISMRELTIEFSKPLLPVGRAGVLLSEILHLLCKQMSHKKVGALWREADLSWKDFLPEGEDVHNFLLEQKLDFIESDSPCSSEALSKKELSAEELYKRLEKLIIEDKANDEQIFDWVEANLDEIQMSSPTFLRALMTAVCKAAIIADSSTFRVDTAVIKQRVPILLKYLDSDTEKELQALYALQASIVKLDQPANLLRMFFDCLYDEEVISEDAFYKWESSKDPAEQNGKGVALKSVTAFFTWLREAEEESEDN
Sequence of UniProt Q8WV16 (Q8WV16 whole entry, looked up): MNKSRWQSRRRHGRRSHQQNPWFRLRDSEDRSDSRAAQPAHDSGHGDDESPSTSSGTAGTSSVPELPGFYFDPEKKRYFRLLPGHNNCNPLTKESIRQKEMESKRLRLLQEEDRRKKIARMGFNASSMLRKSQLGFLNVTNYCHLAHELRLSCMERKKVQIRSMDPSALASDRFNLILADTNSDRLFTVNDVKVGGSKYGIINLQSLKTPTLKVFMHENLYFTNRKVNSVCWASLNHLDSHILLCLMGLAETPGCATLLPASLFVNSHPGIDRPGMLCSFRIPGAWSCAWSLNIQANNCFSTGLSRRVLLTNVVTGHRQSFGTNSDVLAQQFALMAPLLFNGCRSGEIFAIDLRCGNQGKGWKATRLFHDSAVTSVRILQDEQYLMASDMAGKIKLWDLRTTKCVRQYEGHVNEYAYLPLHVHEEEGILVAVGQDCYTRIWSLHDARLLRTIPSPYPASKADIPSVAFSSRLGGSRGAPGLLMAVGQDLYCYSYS
Sequence of UniProt Q86YN1 (Q86YN1 whole entry, looked up): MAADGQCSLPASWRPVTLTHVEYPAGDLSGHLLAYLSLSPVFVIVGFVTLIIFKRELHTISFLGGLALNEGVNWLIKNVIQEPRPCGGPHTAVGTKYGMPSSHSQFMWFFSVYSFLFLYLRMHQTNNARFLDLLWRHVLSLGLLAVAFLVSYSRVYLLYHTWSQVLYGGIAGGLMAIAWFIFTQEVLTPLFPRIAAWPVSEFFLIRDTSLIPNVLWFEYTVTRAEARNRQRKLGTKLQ

log2 fold change, inactive:
DDX11 (UniProt Q96FC9) -0.132
DCP2 (UniProt Q8IU60) -0.033
F2RL3 (UniProt Q96RI0) 0.043
FAM117B (UniProt Q6P1L5) 0.072
ELMO1 (UniProt Q92556) 0.06
DHRS13 (UniProt Q6UX07) -0.168
CWF19L2 (UniProt Q2TBE0) 0.001
ELF1 (UniProt P32519) 0.049
DOLPP1 (UniProt Q86YN1) -0.006
EPHB4 (UniProt P54760) -0.051
DSN1 (UniProt Q9H410) 0.059
EEF2K (UniProt O00418) 0
DNAL1 (UniProt Q4LDG9) 0.012
DCAF4 (UniProt Q8WV16) 0.079
CTSS (UniProt P25774) -0.028
DYNC1I2 isoform 2 (UniProt Q13409) -0.067
DDX27 (UniProt Q96GQ7) -0.151
EEF1A1 (UniProt P68104) -0.063
EIF4G3 isoform 3 (UniProt O43432) 0.056

— the supplement of paper PMC10849652
